An excerpt weighted towards active compounds, which were near 20% of everything screened.
Pf growth 96h: P. falciparum growth inhibition at 96 hour, primary screen for plastid delayed-death inhibitors; Potency, µM (series often up to 28.7 µM), for inactives: top-dose activity change, negative = inhibition, usual class: inhibitors; AID 504834; 320,000 compounds, 6.9% hits; P. falciparum luciferase reporter growth, 96 h; note: potency is the fitted concentration of half-maximal effect; % is set by controls: 0 for no effect and ±100 for the full control effect
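96 h incubation, 37 C, 5% CO2, of luciferase-reporter P. falciparum-infected RBCs (2% hematocrit, 0.05% parasitemia final) with test compounds; endpoint luminescence.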
Pf growth 48h: inhibits P. falciparum growth in the first generation, 48 h | P. falciparum luciferase growth in erythrocytes, 48 h | 310,000 compounds, 5.9% hits | AID 504832 | Potency, µM (highest dose often 28.7 µM), for inactives: top-dose activity change, negative = inhibition, most hits filed as inhibitors; note: potency is the fitted concentration of half-maximal effect; % is set by controls: 0 for no effect and ±100 for the full control effect
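Here the parasites carry a stable luciferase gene and grow inside erythrocytes in Albumax-based RPMI medium with compound for one erythrocytic cycle. Activity is scored as loss of luminescent signal.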
CHX counter: affects cycloheximide protein synthesis inhibition readout, counter-screen; cell reporter, cycloheximide protein synthesis inhibition counterscreen; 300,000 compounds, 12% hits; max response, %; in the data active = max response mostly above about 13%, no sharp cut-off; inactive = mostly below about 14%; note: read at 38.3 µM for the half of the compounds with a filed dose; 0% is about no effect
HCMV inh: blocks human cytomegalovirus replication. activity change, negative = inhibition, % at 57.5 µM. 410,000 compounds, 4.5% hits. AID 1259415. HFF cells, HCMV-luciferase reporter, 72 h; stronger effect = lower value; in the data active = activity change below about -60%; inconclusive = no clear call, values can overlap the other calls; inactive = above about -39%; note: % is set by controls: 0 for no effect and ±100 for the full control effect
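Human foreskin fibroblasts infected with luciferase-reporter HCMV at MOI 1 PFU/cell, compounds at two doses. Luciferase measured 72 h post infection; normalized to buffer-only basal and Salinomycin (10uM) controls.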
Shiga inhibitor: inhibitors of Shiga toxin in Vero cells; Vero cells, Shiga toxin protein synthesis inhibition reporter; AID 2315; 290,000 compounds, 9.2% hits; inhibition, % at 38.7 µM; in the data active = inhibition mostly above about 28%, no sharp cut-off; inactive = mostly below about 43%; note: 0% is about no effect
An asterisk follows results filed as active; i = inactive; ? = inconclusive; / = not tested or not shown; ! = not confirmed by another sample. Unless noted, calls come from the whole dose curve; as a rule, active = well fitted inhibition curve with a large enough effect; inconclusive = small, poorly fitted or top-dose-only effect, or another doubt; inactive = no such curve, though single readings can be large or run the other way.

SMILES	Pf growth 96h	Pf growth 48h	CHX counter	HCMV inh	Shiga inhibitor
O=C(O)c1ccc(CSc2ccccn2)cc1	12%	1%	0	1	-4
Cc1ccc(CN2CCC(CNC(=O)Nc3cccc(C)c3C)C2)cc1 (centres undefined)	/	/	/	-14	/
O=C(COc1ccccc1F)Nc1nnc(S(=O)(=O)N2CCCCCC2)s1	/	/	/	2	/
Cc1cccc(OCCSc2ncnc3nc[nH]c23)c1	120%	23%	15*	-3	21
COc1cc2[nH]c(=S)nc(NCc3ccccc3)c2cc1OC	0.52µM*	-19%	12	4	-4
COc1ccc(NC(=O)C2CC(=O)OC2c2ccccc2)cc1 (centres undefined)	9.3µM*	-6%	-1	4	-2
C/C=C(\C)C(=O)NCCN1C2=NC[C@@H](Cc3ccccc3)N2C[C@@H]1Cc1ccc(OC)cc1	/	/	/	6	/
COc1cc(OC)cc(C(=O)NNC(=O)CN2C(=O)NC(C)(c3ccccc3)C2=O)c1 (centres undefined)	34%	?	/	1	/
CSc1ccccc1OCc1cc(C(=O)NCCC2=CCCCC2)no1	4%	0%	21	23	28*
Cc1ccc(S(=O)(=O)Nc2nc(-c3ccccc3)cs2)cc1	0%	-1%	-1	?	-9
Cc1ccc(C)c(Cn2c3ccccc3c3cnn(CC(=O)NCCCN4CCCCC4)c(=O)c32)c1	-33%	?	-12	-79*	-10
O=C(CSc1ccc(Cl)cc1)N/N=C/c1ccc([N+](=O)[O-])o1	?	?	14*	-18	19
COc1ccc(-c2csc(NC3CCCCC3)n2)c(OC)c1	?	9.3µM*	26*	-36	60*
Cc1ccc(C)c(C(=O)COC(=O)CCN2C(=O)C3C4CCC(C4)C3C2=O)c1 (centres undefined)	-2%	8%	17	-11	-4
COCCC1CCCCN1C(=O)c1ccc2nc(Cc3ccccc3F)oc2c1 (centres undefined)	5%	?	61*	31	97*
Cc1ccc(CN2C(=O)C(Cc3ccccc3)Nc3ncnc(N4CCCCC4)c32)cc1 (centres undefined)	4.7µM*	1.7µM*	/	-13	/
O=C(C1CCC(=O)N(C2CC2)C1)N1CCC(Oc2ccccc2F)CC1 (centres undefined)	-9%	-5%	7	15	-9
NC(=O)c1cc(S(=O)(=O)NCc2ccccc2)cs1	53%	16%	-2	-11	-12
Cc1cc(NCCCn2ccnc2)n2nc(C)c(-c3ccccc3)c2n1	12µM*	/	44*	87	33
COc1ccc2cc3cc(C(=O)NC4CC4)sc3nc2c1	-19%	21%	48*	62	57*
COc1cccc(C(=O)Nc2ccccc2C(=O)N2CCCC2)c1	-25%	/	-3	13	3
CCC(=NCCO)c1c(O)n(C2CCCCC2)c(=O)[nH]c1=O	21%	22%	-4	15	-11
CN(C)c1ccc(CNC(=O)Cn2c(-c3cccs3)cc3cc(Cl)ccc32)cc1	/	/	/	-71*	/
Cc1ccc(N=c2sc(C)c(C)n2C)cc1	82%	105%	70*	94	80*
C#CCNC(=O)C1=C[C@H](c2ccc(Br)cc2)C[C@H](OCCCCO)O1	?	?	12*	-28	31*
SMILES	Pf growth 96h	Pf growth 48h	CHX counter	HCMV inh	Shiga inhibitor
OCCN1CCN(CCCN2c3ccccc3Sc3ccc(C(F)(F)F)cc32)CC1	1.9µM*	5.2µM*	-7	-16	-25
CC(C)C[C@@H](CN(N=O)[C@@H](Cc1ccccc1)CN(C)N=O)N(CCc1ccccc1)N=O	?	?	-1	-23	-24
O=C(N/N=C/c1ccc(-c2cccc([N+](=O)[O-])c2)o1)c1cccs1	?	12%	13*	28	6
COc1ccc(CCNC(=O)c2cc3c(=O)n4cccc(C)c4nc3n2C)cc1	/	/	/	-30	/
COc1ccc(N(C)S(=O)(=O)c2ccc3c(c2)n(C)c(=O)c(=O)n3C)cc1	/	/	/	-1	/
N/C(=N\OC(=O)c1ccc(Cl)c(Cl)c1)c1cccnc1	13%	/	26*	148	41
CC(=O)Nc1ccc(NC(=O)CCCn2nc(C)c3sc4ccccc4c3c2=O)cc1	/	/	/	-17	/
Cc1ccc(NC(=O)O/N=C/c2ccc(F)cc2)cc1	5.9µM*	40%	33*	59	47*
CS(=O)(=O)C1=NSC2=NC(=O)/C(=C\c3ccc(OS(=O)(=O)c4ccccc4)cc3)C(=N)N21	?	14%	16*	-7	34*
CCOc1ccc(OCCCCN(C)C)cc1	-1%	22%	-2	-5	3
Cc1ccc(-c2nnc3c4ccccc4c(C)nn23)cc1S(=O)(=O)N1CCN(C)CC1	/	/	/	45	/
O=C1NC(=O)N(c2ccc3c(c2)OCO3)C(=O)/C1=C\c1ccc(N2CCCCC2)o1	-22%	-6%	-2	-66*	11
C1CCCC(N2CCNCC2)CC1	2.9µM*	16%	-3	38	14
CN(C)C/C=C(\c1ccc(Br)cc1)c1cccnc1	?	15µM*	/	-7	/
COC(=O)C[C@H]1CC[C@H](NC(=O)Nc2ccccc2OC)[C@@H](CO)O1	/	/	/	16	/
CC/C(=N\NC(=O)c1ccccc1O)c1c(O)n(C2CCCCC2)c(=O)[nH]c1=O	12µM*	?	23*	-9	52*
O=C(Nc1ccccc1)C1=C[C@H](c2ccc3c(c2)OCO3)C[C@H](OCCCCO)O1	?	55%	47*	111	117*
CCOP(=O)(OCC)c1nc(/C=C/c2ccccc2)oc1NCc1ccccc1	44%	12µM*	12	-18	11
CCN(Cc1ccccc1)C(=O)CCS(=O)(=O)c1ccc2c(c1)n(C)c(=O)c(=O)n2C	3.7µM*	-28%	-1	?	7
CCOC(=O)c1ccc(Nc2nc3ccccc3n3c(C)nnc23)cc1	/	/	/	6	/
CC/C(=C\C=C\[C@@H]1C=C[C@@H]2CCC[C@H]2[C@@H]1C(=O)c1ccc[nH]1)[C@@H]1O[C@@H]([C@@H](C)C(=O)O)CC[C@@H]1C	?	2.6µM*	1	/	11
CN(C)C(=O)C(CCN1CCC(O)(c2ccc(Cl)cc2)CC1)(c1ccccc1)c1ccccc1	2.9µM*!	2.9µM*	-5	-25	-17
COC(=O)c1sccc1Oc1c(Cl)cccc1[N+](=O)[O-]	3%	322%	-7	-16	-10
CCN1C(=O)C(Cc2nc3ccccc3c(=O)n2-c2ccc(OC)cc2)c2cc(C)ccc21 (centres undefined)	/	/	/	-11	/
O=C(O)CSCC(=O)N1CCN(c2ccnc3cc(Cl)ccc23)CC1	?	?	1	/	-6
CC1=C(C(=O)Nc2ccc(C)cc2C)C(c2ccccc2F)n2nc(SCC(=O)c3ccc(C)cc3)nc2N1 (centres undefined)	/	/	/	23	/
O=C1/C(=C/c2ccccc2)Oc2cc(OC(=O)N3CCOCC3)ccc21	?	5%	19*	60	11
NC(=O)c1cc2ccccc2o/c1=N/NC(=O)c1cccs1	63%	17%	40	-4	30

Compound activity as filed in PubChem.
